Source: PubChem (several laboratories)
HSF-1 act: increases HSF-1 driven luciferase reporter signal; NIH3T3-HGL HSF-1 luciferase reporter, MG132, 8 h; 100% = twice DMSO control signal; hit rate 1.7% among 300,000; activation, % at 9 µM;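 active = mean replicate activation of at least 50% with a set share of replicates each reaching 50%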;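 note: 0% = median of the neutral control wells and 100% = twice that signal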
DYRK1A inh: Dyrk1A (rat) kinase inhibition; Q63470; ADP-Glo luminescence, NFATc1 peptide; inhibition, % at 12.5 µM; hit rate 0.43% among 310,000; AID 504441; in the data active = inhibition above about 50%;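 note: plate controls were vehicle with enzyme for no effect and no enzyme for full effect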
HSF1 inh: HSF1 inhibition. hit rate 0.77% among 300,000. activity change, negative = inhibition, % at 7.5 µM (by protocol). AID 2098. NIH3T3-HGL HSE-luciferase, MG132-induced, luminescence 8 h; hits give low values;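 active = more than half of replicate wells show activity change below -50%, luminescence cut by over half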;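 note: luciferase reports HSF-1 transcriptional activity via heat shock element; 0% = median of DMSO wells and -100% = zero luminescence signal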
GC-A act: GC-A (human) enzyme activation | hit rate 0.14% among 370,000 | activation, % at 10 µM | HEK293 GC-A cells, cGMP TR-FRET, EC30 ANP; 0% at EC30 ANP, 100% saturating ANP; in the data active = activation above about 40%
Target sequence (P16066 whole entry, looked up): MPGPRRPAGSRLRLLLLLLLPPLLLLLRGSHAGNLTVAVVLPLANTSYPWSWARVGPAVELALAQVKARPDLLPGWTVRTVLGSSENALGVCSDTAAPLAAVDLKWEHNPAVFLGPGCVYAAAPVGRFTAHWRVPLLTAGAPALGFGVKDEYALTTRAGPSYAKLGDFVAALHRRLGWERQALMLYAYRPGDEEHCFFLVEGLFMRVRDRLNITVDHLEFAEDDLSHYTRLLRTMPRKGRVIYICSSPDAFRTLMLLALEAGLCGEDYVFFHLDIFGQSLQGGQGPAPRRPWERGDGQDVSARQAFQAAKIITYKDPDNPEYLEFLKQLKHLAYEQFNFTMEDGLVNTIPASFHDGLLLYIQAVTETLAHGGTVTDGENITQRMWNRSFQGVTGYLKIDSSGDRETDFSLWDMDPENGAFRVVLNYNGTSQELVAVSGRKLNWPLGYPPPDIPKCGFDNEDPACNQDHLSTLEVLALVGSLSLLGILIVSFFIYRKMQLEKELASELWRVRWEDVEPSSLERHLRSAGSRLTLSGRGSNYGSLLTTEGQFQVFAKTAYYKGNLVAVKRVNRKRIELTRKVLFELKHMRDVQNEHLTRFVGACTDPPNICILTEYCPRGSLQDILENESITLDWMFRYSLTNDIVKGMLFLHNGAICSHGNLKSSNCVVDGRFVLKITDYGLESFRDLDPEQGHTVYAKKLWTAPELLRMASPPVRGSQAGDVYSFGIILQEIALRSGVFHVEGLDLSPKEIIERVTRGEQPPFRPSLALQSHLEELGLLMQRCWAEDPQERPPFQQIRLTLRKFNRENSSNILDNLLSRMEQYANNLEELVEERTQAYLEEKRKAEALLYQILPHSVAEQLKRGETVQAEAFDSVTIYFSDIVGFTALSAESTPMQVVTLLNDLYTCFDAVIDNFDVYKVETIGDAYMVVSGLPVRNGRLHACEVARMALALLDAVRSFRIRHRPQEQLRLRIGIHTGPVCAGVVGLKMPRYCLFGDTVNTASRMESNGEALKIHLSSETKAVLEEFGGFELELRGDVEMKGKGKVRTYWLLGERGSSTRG
aDG glyco act: alpha-DG glycosylation activation | Pro5-aDG cells, alpha-DG glycosylation AlphaScreen (IIH6); 0% Pro5, 100% B10-LARGE cell signal | activation, % at 10 µM | hit rate 0.22% among 360,000 | AID 624168;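 active = activation of at least 8% versus controls, or a plate z-score of at least 8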;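 note: Pro5 are CHO cells carrying HIG-tagged alpha-DG that lacks glycosylation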
NPR2 activator: GC-B (human) receptor activation; P20594; HEK293-GC-B cells, CNP EC30, cGMP TR-FRET; 0% at EC30 CNP, 100% saturating CNP; activation, % at 10 µM; hit rate 0.11% among 370,000; AID 1920062;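 active = activation at 10 µM reaching about 35% in either raw or pattern-adjusted values, limit read from the data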
* marks the source's active call; other numbers are inactive results; ? = inconclusive; / = no result given; ! = not confirmed by another sample. The list is not random: actives were taken first. Their share in the collection is about 2.5%.

SMILES | HSF-1 act | DYRK1A inh | HSF1 inh | GC-A act | aDG glyco act | NPR2 activator
COc1cc(Cn2c3ccc(NC(=O)CC(C)C(F)(F)F)cc3c(=O)n2C)ccc1F (stereo unspecified) | / | / | / | 4 | 0 | 3
Cc1ccccc1C(=O)NC(=S)Nc1ccccc1[N+](=O)[O-] | 58* | 3 | 10 | / | 0 | /
CCN(CCCNC(=O)CCC(=O)N1CCOc2ccccc21)Cc1ccccc1 | -7 | 7 | 3 | 0 | 0 | 1
Cc1cccc(NCCC(=O)c2ccc(Br)cc2)c1 | 2 | 3 | 5 | 3 | 0 | -9
COc1ccc(/C=C/C(=O)c2ccc(OC)cc2OC)c(OC)c1 | 34 | 9 | 18 | -2 | 0 | -3
CCCCCCCNC(=O)c1cc(-c2ccncc2)nc2ccccc12 | 68* | 0 | 43 | -33 | 0 | -14
CC(C)C(=O)N1CCN(c2ccc(NC(=O)c3ccc([N+](=O)[O-])o3)cc2)CC1 | ? | / | 33 | -5 | 0 | -3
C=CCn1c(=O)c2c(C)c(C)sc2n2c(Nc3ccc(OC)cc3)nnc12 | 28 | 3 | 16 | 34 | 1 | 39*
c1ccc(-n2cc(CN3CCCC(CN4CCCC4)C3)c(-c3ccc4c(c3)OCO4)n2)cc1 (stereo unspecified) | 26 | -24 | 1 | -4 | 3 | -4
O=C(Nc1ccccc1[N+](=O)[O-])c1cccc(N2C(=O)CCC2=O)c1 | 54* | -1 | 18 | 2 | 0 | -1
O=C(Nc1cccc(S(=O)(=O)N2CCCCC2)c1)C1COc2ccccc2O1 (stereo unspecified) | / | / | / | -1 | 0 | 7
Cc1nc2ccccc2c2nc3ccccc3n12 | 20 | 10 | -8 | 7 | 0 | 9
CCOC(=O)C(=Cc1ccc(F)cc1)C(=O)OCC | 126* | / | 122 | / | / | /
CN1C(=O)c2cccc(NCCCN3C(=O)c4ccccc4C3=O)c2C1=O | 5 | / | -4 | -1 | 0 | -5
Cc1ccc(SCC(=O)Nc2ccc(-c3nnc(-c4ccco4)o3)cc2)cc1 | 78* | -4 | 44 | 2 | 0 | 6
COc1ccc(CCN=C(NS(=O)(=O)c2ccccc2)c2ccccc2)cc1OC | 59* | 8 | 9 | -5 | 0 | -6
CNC[C@H](Cc1ccccc1)NC[C@@H](Cc1cccc2ccccc12)NCCc1ccc(C)cc1 | -92 | 1 | -91* | -1 | -1 | -13
COc1ccc(C2N(C(=O)CN3CCCC3)CCCN2S(=O)(=O)c2ccccc2)cc1 (stereo unspecified) | 105* | 4 | 52 | 0 | 0 | 2
COc1cccc(NC(=O)CCSc2ccc3ccccc3n2)c1 | 13 | -5 | -2 | -5 | 0 | -1
COCCNc1nc(NCc2ccccc2)nc2ccsc12 | / | / | / | -15 | 1 | -5
COc1ccc(-c2nnc3ccc(SCC(=O)NCC4CCCO4)nn23)cc1 (stereo unspecified) | 95* | -3 | 30 | / | 0 | /
CN(C)CCNC(=O)c1onc(CSc2ccncc2)c1C(=O)NCCN(C)C | -14 | 8 | -8 | 2 | 0 | 6
CCCN1CCc2c(sc(NC(=O)c3ccc(S(=O)(=O)N4CCCC4)cc3)c2C(N)=O)C1 | 1 | 2 | -2 | -1 | 6 | -2
COc1ccc(CCNC(=O)Cc2cccs2)cc1OC | -8 | -3 | -6 | 0 | 0 | -1
COc1ccc(/C=C/C(=O)NC(=S)N2CCN(c3ccccn3)CC2)cc1OC | 4 | -8 | -7 | 2 | 0 | -3
SMILES | HSF-1 act | DYRK1A inh | HSF1 inh | GC-A act | aDG glyco act | NPR2 activator
O=C(COC(=O)c1ccc(O)cc1)NC(=O)NCc1ccccc1 | / | 5 | / | -2 | 0 | -5
Cc1ccc([N+](=O)[O-])cc1S(=O)(=O)N1CCCC1 | -11 | 1 | 1 | 0 | 0 | 2
CCOC(=O)CS(=O)(=O)c1nc(-c2ccccc2)cc(C(F)(F)F)n1 | 137* | 12 | 124 | 54* | -1 | 10
CCCCSc1ncc(C(=O)OCC)c(N)n1 | 64* | -9 | 31 | 0 | 0 | 1
CC(C)c1nnc(NC(=O)C2CCN(C(=O)c3ccco3)CC2)s1 | -71 | -8 | -64* | 1 | 0 | -4
O=c1ccn(-c2cccc(C(F)(F)F)c2)nc1-c1ccn(-c2ccccc2F)n1 | 8 | 22 | 2 | 8 | 0 | 9
COc1ccc(S(=O)(=O)NC(=O)C2(C)CCN2C(=O)COc2ccc(Cl)cc2)cc1OC (stereo unspecified) | / | / | / | 1 | 0 | 5
O=C(NCCc1c[nH]c2ccccc12)C(=O)c1c[nH]c2ccccc12 | 32 | 10 | 8 | 2 | 0 | -1
Cc1nnc(N/N=C/c2ccco2)n1N | 56* | 1 | 42 | 4 | 0 | 3
O=C(CN1C(=O)CC(c2ccccc2)=Nc2ccccc21)NCc1ccco1 | 71* | 0 | 17 | -1 | 0 | -1
COc1ccc(/C(C#N)=C/c2ccccn2)cc1 | 68* | 2 | 27 | -4 | 0 | -2
CC1=CC2=C(OC1N(C)C)c1cccc3cccc(c13)C2=O (stereo unspecified) | 63* | 38 | 35 | / | 0 | /
CCOC(=O)Nc1ccc2c(c1)N(C(=O)CN(CC)CC)c1ccccc1C=C2 | 74* | -7 | 58 | / | 0 | /
O=C1C2C3C=CC(CO)(O3)C2C(=O)N1c1ccc(-c2ccccc2)cc1 (stereo unspecified) | 47 | / | 35 | / | / | /
CCOC(=O)c1ccc(-c2nnc(-c3ccc(Cl)cc3Cl)o2)cc1 | 6 | 2 | 9 | 1 | 0 | 2
CC(C)C/C=C1\CCc2c([nH]c3ccccc23)C1=O | 59* | 2 | 51 | 9 | -1 | -2
Cc1cc(NCCOCCO)n2ncc(-c3ccc(Cl)cc3)c2n1 | 20 | 46 | 7 | 9 | 1 | -2
COC(=O)c1c(C)oc2ccc(N(C(=O)c3ccncc3)S(=O)(=O)c3ccc4ccccc4c3)cc12 | 4 | -5 | -2 | -1 | 0 | 5
O=C(Nc1ccc2ccccc2n1)c1ccc(Cl)cc1 | 60* | 0 | 31 | 29 | 0 | -3
COCC(C)n1c(SCC(=O)NC2CCCCC2)nc2ccccc2c1=O (stereo unspecified) | / | / | / | 3 | 0 | 4
O=C(CCC(=O)c1cccs1)Nc1nnc(C2CC2)s1 | 5 | -2 | 4 | 2 | 0 | -6
